In ChEMBL document CHEMBL2218924, “A broad activity screen in support of a chemogenomic map for kinase signalling research and drug discovery” (Biochem J, 2013) one finds residual activity data, which are given here for 6 molecules.

Assay [1] has as its target T1, Serine/threonine-protein kinase TBK1 (Homo sapiens) (UniProt Q9UHD2).
T1 sequence (whole entry): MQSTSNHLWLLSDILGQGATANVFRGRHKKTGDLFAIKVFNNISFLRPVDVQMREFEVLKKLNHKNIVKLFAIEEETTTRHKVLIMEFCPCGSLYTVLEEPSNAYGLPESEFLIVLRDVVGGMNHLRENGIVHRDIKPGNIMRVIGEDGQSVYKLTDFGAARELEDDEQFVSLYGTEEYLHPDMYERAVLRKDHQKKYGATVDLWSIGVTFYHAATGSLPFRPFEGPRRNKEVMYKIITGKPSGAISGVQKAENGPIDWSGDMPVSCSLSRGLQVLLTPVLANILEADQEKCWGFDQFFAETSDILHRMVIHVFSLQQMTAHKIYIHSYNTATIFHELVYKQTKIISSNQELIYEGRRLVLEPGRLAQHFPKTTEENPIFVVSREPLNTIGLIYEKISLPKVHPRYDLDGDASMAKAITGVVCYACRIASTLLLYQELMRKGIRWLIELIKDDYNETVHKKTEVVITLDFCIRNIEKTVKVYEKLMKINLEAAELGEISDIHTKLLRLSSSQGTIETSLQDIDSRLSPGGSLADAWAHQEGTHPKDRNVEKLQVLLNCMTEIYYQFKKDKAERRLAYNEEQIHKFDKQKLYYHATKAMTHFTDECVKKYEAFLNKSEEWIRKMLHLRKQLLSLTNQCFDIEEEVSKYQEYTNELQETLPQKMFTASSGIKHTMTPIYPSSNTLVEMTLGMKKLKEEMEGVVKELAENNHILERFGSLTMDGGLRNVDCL
Particulars: at 10 µM.

In assay [2] the target is T2, TGF-beta receptor type-1 (Homo sapiens) (UniProt P36897).
T2 sequence (whole entry): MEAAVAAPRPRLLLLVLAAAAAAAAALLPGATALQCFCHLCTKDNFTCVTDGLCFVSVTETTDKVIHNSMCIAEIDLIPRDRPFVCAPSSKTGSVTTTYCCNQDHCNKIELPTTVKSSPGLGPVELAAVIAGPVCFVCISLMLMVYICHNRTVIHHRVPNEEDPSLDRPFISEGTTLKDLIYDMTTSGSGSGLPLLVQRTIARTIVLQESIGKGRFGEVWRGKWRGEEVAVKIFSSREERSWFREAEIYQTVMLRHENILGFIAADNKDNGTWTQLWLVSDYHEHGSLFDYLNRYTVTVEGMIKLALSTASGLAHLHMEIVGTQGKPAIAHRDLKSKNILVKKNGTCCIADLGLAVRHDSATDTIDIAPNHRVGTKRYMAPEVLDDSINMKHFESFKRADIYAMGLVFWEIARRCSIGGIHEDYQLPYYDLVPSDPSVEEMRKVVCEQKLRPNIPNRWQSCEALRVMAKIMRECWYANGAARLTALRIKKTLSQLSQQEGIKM
As to conditions: at 1 µM.

The target in assay [3] is T2, TGF-beta receptor type-1 (Homo sapiens). As to conditions: at 10 µM.
Assay [4] has as its target Insulin-like growth factor 1 receptor (Homo sapiens) (UniProt P08069). Particulars: at 1 µM.
For assay [5] the target is unchanged. Particulars: at 10 µM.
Assay [6] addresses T3, Inhibitor of nuclear factor kappa-B kinase subunit beta (Homo sapiens) (UniProt O14920).
T3 sequence (whole entry): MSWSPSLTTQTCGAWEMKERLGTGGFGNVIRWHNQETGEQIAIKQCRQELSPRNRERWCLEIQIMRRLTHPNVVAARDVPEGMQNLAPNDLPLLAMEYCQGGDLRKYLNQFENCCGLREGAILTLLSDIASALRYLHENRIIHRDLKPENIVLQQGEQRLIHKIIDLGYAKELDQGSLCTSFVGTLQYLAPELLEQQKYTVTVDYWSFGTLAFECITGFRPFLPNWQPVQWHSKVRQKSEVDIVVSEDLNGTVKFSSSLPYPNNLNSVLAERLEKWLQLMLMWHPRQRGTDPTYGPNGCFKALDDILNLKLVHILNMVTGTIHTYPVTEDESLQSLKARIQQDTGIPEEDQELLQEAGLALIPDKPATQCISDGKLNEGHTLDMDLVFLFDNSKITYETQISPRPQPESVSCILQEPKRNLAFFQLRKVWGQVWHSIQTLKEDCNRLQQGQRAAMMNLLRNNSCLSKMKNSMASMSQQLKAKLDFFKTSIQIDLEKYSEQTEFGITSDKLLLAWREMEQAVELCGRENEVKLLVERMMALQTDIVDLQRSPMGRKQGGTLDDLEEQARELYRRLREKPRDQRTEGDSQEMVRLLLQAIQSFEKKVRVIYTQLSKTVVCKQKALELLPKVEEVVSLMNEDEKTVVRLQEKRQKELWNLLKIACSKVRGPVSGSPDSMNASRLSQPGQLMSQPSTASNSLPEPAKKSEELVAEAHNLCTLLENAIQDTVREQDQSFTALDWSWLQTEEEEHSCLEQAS
As to conditions: at 1 µM.

For assay [7], the target named is T3, Inhibitor of nuclear factor kappa-B kinase subunit beta (Homo sapiens). Particulars: at 10 µM.
Assay [8] has as its target Insulin receptor (Homo sapiens) (UniProt P06213). As to conditions: at 1 µM.
For assay [9] the target is unchanged. As to conditions: at 10 µM.
Assay [10] shares this target. As to conditions: at 1 µM. This is another data set of the same source.
For assay [11] the target is unchanged. Particulars: at 10 µM. The source holds these as a separate data set.
The target of assay [12] is Interleukin-1 receptor-associated kinase 1 (Homo sapiens) (UniProt P51617). Particulars: at 1 µM.
Interleukin-1 receptor-associated kinase 1 (Homo sapiens), sequence (P51617 whole entry, looked up): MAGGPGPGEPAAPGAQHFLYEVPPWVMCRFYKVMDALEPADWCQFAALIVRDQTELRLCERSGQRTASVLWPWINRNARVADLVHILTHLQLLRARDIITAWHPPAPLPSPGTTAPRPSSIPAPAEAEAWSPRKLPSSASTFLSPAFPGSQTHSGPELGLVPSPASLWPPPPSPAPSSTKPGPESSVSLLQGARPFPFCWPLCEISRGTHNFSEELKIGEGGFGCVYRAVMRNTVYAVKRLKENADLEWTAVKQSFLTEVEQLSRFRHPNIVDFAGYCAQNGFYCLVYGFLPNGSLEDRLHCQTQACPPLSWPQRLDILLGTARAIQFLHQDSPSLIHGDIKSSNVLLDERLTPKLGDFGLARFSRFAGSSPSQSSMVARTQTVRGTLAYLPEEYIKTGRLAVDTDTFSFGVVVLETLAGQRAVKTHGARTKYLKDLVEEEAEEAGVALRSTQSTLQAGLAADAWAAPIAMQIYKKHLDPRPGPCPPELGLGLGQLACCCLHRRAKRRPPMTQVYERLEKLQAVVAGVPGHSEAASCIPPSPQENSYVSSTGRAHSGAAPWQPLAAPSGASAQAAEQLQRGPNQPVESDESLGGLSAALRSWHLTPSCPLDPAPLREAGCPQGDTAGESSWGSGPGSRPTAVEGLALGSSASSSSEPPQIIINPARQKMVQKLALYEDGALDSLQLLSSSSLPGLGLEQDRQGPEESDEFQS
Assay [13] addresses T4, Interleukin-1 receptor-associated kinase 4 (Homo sapiens) (UniProt Q9NWZ3).
T4 sequence (whole entry): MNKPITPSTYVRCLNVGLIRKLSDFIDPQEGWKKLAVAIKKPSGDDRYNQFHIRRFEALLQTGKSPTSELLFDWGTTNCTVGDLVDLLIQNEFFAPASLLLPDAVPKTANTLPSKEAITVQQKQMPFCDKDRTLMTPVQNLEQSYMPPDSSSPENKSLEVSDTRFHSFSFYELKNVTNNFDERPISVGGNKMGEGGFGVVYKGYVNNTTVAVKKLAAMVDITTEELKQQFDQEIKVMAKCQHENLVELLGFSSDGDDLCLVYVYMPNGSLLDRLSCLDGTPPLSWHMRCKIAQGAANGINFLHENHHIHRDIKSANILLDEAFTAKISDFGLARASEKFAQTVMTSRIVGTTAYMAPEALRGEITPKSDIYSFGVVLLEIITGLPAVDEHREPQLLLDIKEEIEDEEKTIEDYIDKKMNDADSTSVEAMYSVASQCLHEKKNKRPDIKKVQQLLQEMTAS
Particulars: at 1 µM.

In assay [14] the target is T4, Interleukin-1 receptor-associated kinase 4 (Homo sapiens). As to conditions: at 10 µM.
Assay [15] has as its target T5, Inhibitor of nuclear factor kappa-B kinase subunit alpha (Homo sapiens) (UniProt O15111).
T5 sequence (whole entry): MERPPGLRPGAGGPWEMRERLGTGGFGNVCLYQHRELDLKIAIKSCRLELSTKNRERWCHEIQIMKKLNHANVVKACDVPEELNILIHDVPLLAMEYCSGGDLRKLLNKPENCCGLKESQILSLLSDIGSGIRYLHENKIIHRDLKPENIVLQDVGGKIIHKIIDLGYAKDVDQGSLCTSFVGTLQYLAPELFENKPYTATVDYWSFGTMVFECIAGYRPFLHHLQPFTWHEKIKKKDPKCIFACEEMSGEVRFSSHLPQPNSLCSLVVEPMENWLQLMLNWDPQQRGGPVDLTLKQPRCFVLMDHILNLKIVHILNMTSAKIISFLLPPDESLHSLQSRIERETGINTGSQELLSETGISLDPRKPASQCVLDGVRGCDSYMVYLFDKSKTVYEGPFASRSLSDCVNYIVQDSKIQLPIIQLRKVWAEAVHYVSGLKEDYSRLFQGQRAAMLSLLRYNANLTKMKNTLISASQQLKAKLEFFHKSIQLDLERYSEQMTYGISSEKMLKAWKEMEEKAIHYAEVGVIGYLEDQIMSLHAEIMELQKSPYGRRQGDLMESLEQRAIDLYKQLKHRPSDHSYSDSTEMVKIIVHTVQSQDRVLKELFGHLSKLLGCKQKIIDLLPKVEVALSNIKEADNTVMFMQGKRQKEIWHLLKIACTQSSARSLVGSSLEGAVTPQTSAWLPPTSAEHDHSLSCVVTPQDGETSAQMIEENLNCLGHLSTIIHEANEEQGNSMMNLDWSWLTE
Particulars: at 10 µM.

In assay [16] the target is Interleukin-1 receptor-associated kinase 1 (Homo sapiens) (UniProt P51617). Particulars: at 10 µM.
Assay [17] has as its target Insulin receptor-related protein (Homo sapiens) (UniProt P14616). As to conditions: at 1 µM.
Assay [18] has the same target. Particulars: at 10 µM.
Assay [19] concerns the target T5, Inhibitor of nuclear factor kappa-B kinase subunit alpha (Homo sapiens). Particulars: at 1 µM.
Assay [20] has as its target T6, Tyrosine-protein kinase ITK/TSK (Homo sapiens) (UniProt Q08881).
T6 sequence (whole entry): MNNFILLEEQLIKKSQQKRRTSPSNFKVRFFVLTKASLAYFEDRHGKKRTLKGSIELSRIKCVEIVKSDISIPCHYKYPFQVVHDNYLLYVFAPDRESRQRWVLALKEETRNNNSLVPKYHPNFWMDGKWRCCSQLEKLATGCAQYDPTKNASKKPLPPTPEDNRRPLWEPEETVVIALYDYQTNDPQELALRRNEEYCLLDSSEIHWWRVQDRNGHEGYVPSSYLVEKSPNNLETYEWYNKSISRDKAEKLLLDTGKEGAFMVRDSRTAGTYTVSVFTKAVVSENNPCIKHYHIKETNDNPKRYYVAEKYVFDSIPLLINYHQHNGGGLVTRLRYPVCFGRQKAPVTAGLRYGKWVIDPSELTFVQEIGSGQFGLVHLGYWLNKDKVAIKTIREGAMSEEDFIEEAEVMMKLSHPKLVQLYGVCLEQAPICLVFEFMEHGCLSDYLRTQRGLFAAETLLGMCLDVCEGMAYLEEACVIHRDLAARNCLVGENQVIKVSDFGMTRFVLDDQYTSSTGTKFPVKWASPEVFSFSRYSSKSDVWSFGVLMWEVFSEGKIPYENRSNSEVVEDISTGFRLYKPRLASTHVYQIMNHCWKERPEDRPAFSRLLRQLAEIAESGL
As to conditions: at 1 µM.

A word on the residual activity: it is the signal under treatment as a percentage of the control signal.

Insulin-like growth factor 1 receptor (Homo sapiens), sequence (P08069 31-736 limits assumed): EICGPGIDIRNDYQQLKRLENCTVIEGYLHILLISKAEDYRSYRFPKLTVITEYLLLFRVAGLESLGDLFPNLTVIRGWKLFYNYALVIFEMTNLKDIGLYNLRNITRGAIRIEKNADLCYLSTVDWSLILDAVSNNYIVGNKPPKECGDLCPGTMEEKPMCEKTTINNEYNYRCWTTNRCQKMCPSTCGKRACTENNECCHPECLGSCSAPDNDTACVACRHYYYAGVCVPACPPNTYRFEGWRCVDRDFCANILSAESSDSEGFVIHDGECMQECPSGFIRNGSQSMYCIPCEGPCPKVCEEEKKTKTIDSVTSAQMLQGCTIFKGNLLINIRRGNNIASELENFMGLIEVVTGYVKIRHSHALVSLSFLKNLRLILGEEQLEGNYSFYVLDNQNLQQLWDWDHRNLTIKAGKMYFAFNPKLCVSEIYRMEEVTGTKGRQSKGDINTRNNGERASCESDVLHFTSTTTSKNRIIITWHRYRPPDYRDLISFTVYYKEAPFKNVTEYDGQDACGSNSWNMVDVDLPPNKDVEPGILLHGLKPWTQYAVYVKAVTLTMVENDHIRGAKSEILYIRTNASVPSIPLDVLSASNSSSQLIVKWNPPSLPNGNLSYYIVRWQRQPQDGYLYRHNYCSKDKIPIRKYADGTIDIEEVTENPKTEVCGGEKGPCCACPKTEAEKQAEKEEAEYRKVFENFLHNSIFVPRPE
Insulin-like growth factor 1 receptor (Homo sapiens), sequence (P08069 741-1367 limits assumed): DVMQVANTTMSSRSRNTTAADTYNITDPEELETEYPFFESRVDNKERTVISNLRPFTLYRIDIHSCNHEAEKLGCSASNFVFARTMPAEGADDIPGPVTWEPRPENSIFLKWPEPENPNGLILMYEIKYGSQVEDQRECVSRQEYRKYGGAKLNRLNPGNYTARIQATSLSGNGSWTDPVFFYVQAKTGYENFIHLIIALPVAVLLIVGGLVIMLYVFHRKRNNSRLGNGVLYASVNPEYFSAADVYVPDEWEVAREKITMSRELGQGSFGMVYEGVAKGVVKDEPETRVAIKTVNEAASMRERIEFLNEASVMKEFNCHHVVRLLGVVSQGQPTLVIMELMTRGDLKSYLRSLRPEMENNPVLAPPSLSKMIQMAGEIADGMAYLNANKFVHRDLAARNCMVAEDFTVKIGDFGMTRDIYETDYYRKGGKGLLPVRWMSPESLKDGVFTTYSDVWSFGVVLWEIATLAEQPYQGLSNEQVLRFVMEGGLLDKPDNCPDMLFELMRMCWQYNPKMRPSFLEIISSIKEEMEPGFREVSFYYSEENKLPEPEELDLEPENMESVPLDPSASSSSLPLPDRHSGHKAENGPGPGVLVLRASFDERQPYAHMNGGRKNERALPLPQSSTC
Insulin receptor-related protein (Homo sapiens), sequence (P14616 27-742 limits assumed): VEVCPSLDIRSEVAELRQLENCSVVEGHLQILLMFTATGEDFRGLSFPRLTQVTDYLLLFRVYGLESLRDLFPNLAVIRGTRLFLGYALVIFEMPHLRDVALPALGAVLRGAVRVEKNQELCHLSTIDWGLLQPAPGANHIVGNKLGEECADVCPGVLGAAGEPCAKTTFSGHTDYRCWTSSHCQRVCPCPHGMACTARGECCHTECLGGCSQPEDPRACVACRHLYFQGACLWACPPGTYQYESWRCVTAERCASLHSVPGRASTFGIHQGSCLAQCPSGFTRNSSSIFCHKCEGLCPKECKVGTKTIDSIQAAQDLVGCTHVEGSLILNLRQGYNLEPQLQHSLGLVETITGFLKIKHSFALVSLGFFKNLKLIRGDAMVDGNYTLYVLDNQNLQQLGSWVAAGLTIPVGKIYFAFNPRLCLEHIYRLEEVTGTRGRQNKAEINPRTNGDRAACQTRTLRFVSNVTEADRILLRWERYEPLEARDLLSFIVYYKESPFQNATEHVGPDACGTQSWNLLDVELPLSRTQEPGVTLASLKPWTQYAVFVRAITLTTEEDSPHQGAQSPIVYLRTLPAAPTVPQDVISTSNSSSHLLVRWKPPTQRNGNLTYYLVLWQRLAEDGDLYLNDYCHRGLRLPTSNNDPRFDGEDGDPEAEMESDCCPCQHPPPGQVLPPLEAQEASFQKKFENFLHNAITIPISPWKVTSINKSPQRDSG
Insulin receptor-related protein (Homo sapiens), sequence (P14616 747-1297 limits assumed): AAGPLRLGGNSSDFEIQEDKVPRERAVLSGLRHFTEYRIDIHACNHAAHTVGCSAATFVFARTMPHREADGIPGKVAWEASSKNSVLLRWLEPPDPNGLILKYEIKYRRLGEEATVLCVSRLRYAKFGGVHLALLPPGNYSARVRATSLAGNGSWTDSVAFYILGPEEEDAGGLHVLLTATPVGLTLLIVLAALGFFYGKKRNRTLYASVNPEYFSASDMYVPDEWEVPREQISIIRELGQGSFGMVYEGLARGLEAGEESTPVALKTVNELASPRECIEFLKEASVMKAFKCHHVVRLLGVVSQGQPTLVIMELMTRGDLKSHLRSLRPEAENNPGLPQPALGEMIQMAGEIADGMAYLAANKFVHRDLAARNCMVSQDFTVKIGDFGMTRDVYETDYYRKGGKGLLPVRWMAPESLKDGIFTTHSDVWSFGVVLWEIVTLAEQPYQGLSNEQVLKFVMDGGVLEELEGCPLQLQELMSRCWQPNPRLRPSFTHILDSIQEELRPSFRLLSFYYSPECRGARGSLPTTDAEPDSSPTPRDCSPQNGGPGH
Insulin receptor (Homo sapiens), sequence (P06213 28-758 limits assumed): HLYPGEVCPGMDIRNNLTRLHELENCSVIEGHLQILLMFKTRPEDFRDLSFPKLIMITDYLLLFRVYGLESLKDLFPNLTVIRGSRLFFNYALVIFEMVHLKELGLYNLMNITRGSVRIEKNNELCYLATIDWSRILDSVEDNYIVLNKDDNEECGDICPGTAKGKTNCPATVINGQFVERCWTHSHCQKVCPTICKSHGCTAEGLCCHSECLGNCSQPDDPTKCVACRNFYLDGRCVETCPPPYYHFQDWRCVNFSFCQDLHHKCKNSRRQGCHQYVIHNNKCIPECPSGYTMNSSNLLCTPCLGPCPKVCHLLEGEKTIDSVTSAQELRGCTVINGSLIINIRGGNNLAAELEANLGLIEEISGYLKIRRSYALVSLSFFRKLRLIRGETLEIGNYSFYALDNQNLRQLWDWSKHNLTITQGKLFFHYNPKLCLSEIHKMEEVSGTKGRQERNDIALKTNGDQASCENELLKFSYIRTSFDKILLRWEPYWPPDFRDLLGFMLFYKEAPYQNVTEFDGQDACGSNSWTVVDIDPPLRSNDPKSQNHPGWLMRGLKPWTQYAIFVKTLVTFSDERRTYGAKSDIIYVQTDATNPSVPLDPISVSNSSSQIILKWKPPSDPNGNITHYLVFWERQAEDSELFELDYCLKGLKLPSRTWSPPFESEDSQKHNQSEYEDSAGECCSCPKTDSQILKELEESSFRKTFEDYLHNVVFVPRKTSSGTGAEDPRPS
Insulin receptor (Homo sapiens), sequence (P06213 763-1382 limits assumed): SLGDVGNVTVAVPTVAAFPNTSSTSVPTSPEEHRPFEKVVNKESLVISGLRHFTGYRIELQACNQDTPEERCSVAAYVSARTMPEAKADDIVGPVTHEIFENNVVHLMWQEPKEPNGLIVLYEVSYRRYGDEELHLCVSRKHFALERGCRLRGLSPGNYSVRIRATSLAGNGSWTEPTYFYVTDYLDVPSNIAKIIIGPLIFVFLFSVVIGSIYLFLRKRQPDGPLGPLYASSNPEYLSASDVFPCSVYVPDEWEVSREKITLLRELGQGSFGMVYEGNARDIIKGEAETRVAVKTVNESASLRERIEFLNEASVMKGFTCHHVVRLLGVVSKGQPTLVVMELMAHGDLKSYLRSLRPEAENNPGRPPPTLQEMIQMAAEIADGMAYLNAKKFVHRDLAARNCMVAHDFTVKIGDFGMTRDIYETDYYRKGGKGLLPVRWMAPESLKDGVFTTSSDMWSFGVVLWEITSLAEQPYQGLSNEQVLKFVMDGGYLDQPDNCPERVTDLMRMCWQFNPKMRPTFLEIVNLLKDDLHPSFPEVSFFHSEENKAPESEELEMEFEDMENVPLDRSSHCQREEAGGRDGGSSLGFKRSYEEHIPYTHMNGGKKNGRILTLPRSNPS

Consider `O=C1C(Cl)=C(N2C(=O)CCC2=O)C(=O)c2ccccc21`, for which the residual activity is 60% in [1]; 100% in assay [2]; 90% in assay [3]; 90% in [4]; 101% in assay [5]; 116% in assay [6]. The residual activity in assay [7] was 92%; in [8] it was 100%; in [9], 87%; in [10], 89%; in [11], 93%; in [12], 85%. Besides, the residual activity turned out to be 75% in [13] and 83% in assay [14].

Turning to `O=C1Nc2ccc(Cl)cc2/C1=C/c1cc(Cl)c(O)c(Cl)c1`, the residual activity in assay [1] came to 38%; in assay [2], 79%; in assay [3], 42%; in [15], 88%; in assay [6], 100%; in [7], 67%. Besides, the residual activity in [8] was 96%; in [9], 63%; in assay [10], 95%; in assay [11], 57%; in assay [12], 84%; in assay [16], 81%. For the same molecule, the residual activity came to 75% in [13], 51% in [14], 111% in assay [17] and 74% in assay [18].

As to `O=C(O)/C=C/c1cc(Br)c(Br)c(Br)c1Br`, the residual activity in assay [1] was 58%; in assay [2], 101%; in [3], 97%; in assay [19], 98%; in assay [15], 35%; in [6], 105%. The residual activity turned out to be 65% in [7]; 144% in assay [8]; 141% in [9]; 100% in [10]; 90% in [11]; 101% in assay [12]. Further, the residual activity in assay [16] was 68%; in [14] it was 94%.

On to `Cn1sc(=O)n(Cc2ccccc2)c1=O`, for which the residual activity in assay [1] is 55%; in assay [2] it was 77%; in assay [3], 72%; in [19] it was 91%; in assay [15] it was 93%; in assay [8], 93%. Also, the residual activity in assay [9] is 82%; in assay [10], 96%; in assay [11], 93%; in assay [13], 74%; in assay [14], 76%; in [20] it was 97%.

`COc1ccc(Cl)cc1NC(=O)Nc1cc(C)nc2ccccc12`: the residual activity in assay [1] was 69%; in assay [2] it was 86%; in [3], 94%; in assay [12] it was 96%; in assay [16], 100%.

Take `Nc1ncnc2[nH]nc(Nc3ccc(F)cc3)c12`: the residual activity in [1] came out at 58%; in [2] it was 107%; in assay [3] it was 74%; in assay [4], 109%; in assay [5], 112%; in [19], 105%. Further, the residual activity in assay [6] is 115%; in assay [7] it was 108%; in [8], 141%; in assay [9] it was 103%; in [10], 97%; in [11], 90%. Besides, the residual activity in assay [12] stood at 93%; in assay [16], 101%; in assay [14] it was 58%; in [17] it was 124%; in [18] it was 106%; in assay [20], 103%.
